Data on 105 compounds can be found in PubChem BioAssay AID485367 (National Center for Advancing Translational Sciences (NCATS), 2010).

Several values for one entry are separate records, joined by “and”; a condition that tells them apart may be missing. Equal entries are not always repeated. Among all 330,000 compounds or so, about 560 (0.17%) were called active. Roughly 1% stayed inconclusive and do not appear here. Calls come from the whole dose curve; as a rule, active = well fitted inhibition curve with a large enough effect; inconclusive = small, poorly fitted or top-dose-only effect, or effect the other way; inactive = flat fitted curve, though single readings scatter. Shown is part of a subset that was picked to be rich in actives. A call without a number means that no potency is given here.
Potency is the fitted concentration of half-maximal effect.

Sequence of ATP-dependent 6-phosphofructokinase (Trypanosoma brucei brucei) (O15648 whole entry, looked up): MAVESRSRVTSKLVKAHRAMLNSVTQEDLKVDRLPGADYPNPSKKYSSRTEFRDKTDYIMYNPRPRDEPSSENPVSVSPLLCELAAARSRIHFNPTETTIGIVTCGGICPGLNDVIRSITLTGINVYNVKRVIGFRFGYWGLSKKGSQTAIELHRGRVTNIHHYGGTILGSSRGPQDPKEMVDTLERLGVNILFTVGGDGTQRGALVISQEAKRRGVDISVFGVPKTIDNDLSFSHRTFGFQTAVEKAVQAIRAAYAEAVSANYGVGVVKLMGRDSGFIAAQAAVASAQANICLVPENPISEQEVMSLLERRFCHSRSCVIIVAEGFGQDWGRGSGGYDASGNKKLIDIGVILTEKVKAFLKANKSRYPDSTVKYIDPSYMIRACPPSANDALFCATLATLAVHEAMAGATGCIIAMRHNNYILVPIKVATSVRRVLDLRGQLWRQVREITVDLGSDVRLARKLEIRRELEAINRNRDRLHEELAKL

The target of this test is ATP-dependent 6-phosphofructokinase (Trypanosoma brucei brucei) (UniProt O15648). Nature of the test: qHTS Assay to Find Inhibitors of T. brucei phosphofructokinase. Note: nearly all actives have a fitted effect of over 60% in size. Conditions: T. brucei PFK, ADP-Glo luminescence; series mostly up to 57.5 µM. The procedure, abridged:
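Luminescent ADP detection (ADP-Glo, two-step: ATP depletion then ADP-to-ATP conversion for luciferase) reported PFK activity after 45 min room-temperature reaction of 1.25 nM enzyme with 0.5 mM F6P and 0.1 mM ATP at pH 8.0.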
As to `CCOc1ccc(/C=C/C(=O)N(CC)CC(=O)NCc2cccs2)cc1OC`, the Potency entry was “inactive”. Then `O=[N+]([O-])c1ccc(N2CCN(c3ccc(O)cc3)CC2)c(Cl)c1`, with “inactive”; and `CCOc1cc(/C=N/n2cnnc2)c(Br)cc1O`, with “inactive”.

In the case of `COc1ccc(C(=O)OCC(=O)Nc2ccc3[nH]c(=O)[nH]c3c2)c(OC)c1OC`, the Potency was 21.3 µM (active). Then `CCOc1ccc(N2C(=O)CSC2=NC#N)cc1`, with “inactive”; and `COc1cccc(N=c2oc3c(C)ncc(CO)c3cc2C(N)=O)c1`, with “inactive”; and `CC(C)(C)NC(=O)NC(=O)COC(=O)Cc1c(F)cccc1Cl`, with “inactive”. To `Nn1c(SCC(=O)Nc2ccc3c(c2)CCC3)nnc1C1CC1` belongs “inactive”; to `O=C1CSC(=S)N1c1ccc(O)cc1`, “inactive”. Then `Cc1ccnc(-n2sc3ccccc3c2=O)n1`, with 7.57 µM (active).

`Cc1nn(Cc2ccc(Cl)c(Cl)c2)c(C)c1NC(=O)c1cc(C2CC2)on1`: the Potency is 9.53 µM (active). Then `O=C(NC1CCCCC1)c1ccc(CNc2c(N3CCOCC3)c(=O)c2=O)cc1`, with “inactive”. To `O=C(c1ccccn1)c1ncc(C(F)(F)F)cc1Cl` belongs “inactive”; to `Cc1c(CC(=O)N2CCN(C(=O)C3COc4ccccc4O3)CC2)c(=O)oc2c(O)c(O)ccc12` (stereo not given), 4.78 µM (active). Then `O=C1CSc2ccc(C(=O)NCc3ccccn3)cc2N1`, with “inactive”; and `CN(CC(=O)Nc1ccc(F)c(F)c1F)C(=O)C1CC(=O)N(C2CCCC2)C1` (stereo not given), with “inactive”. On to `Cn1c(=O)c([N+](=O)[O-])c(Oc2ccccc2)c2ccccc21`, for which the Potency result is “inactive”.

Regarding `O=C(Nc1nnc(Cc2ccc(Cl)cc2)s1)c1cccnc1`, the Potency entry was “inactive”.

Regarding `Nc1nnc(SCC(=O)NC2CCCc3ccccc32)s1` (stereo not given), the Potency entry was “inactive”. To `CC(NC(=O)CCCC1CCCCC1)c1ccc(S(N)(=O)=O)cc1` (stereo not given) belongs “inactive”; to `CCCCNC(=O)OCCSCCS(=O)(=O)c1ccc(Cl)cc1`, “inactive”. For the compound `O=C(COC(=O)c1cc(=O)[nH]c2ccccc12)NCc1cccc(Cl)c1`, the Potency entry was “inactive”. Then `NS(=O)(=O)c1ccc(CCNC(=S)Nc2ccc(S(N)(=O)=O)cc2)cc1`, with “inactive”; and `O=[N+]([O-])c1c(NCCO)cc(Sc2nc3ccccc3s2)c2nonc12`, with 6.01 µM (active).

In the case of `Cc1ccnc(NC(=O)c2ccc(Cl)c([N+](=O)[O-])c2)c1`, the Potency entry was “inactive”. As for `COc1ccc(C)cc1NC(=O)CCS(=O)(=O)c1cccc2nonc12`, the Potency result is “inactive”. To `O=C(COc1ccc([N+](=O)[O-])cc1Cl)Nc1ccc2[nH]c(=O)[nH]c2c1` belongs “inactive”; to `CCCCc1nnc(NC(=O)CS(=O)(=O)Cc2ccccc2)s1`, “inactive”; to `Cc1ccc(C(CC(=O)O)NC(=O)c2ccc(S(=O)(=O)N3CCCC3)cc2)cc1` (stereo not given), “inactive”. To `Cc1cc(Nc2cccc(F)c2)n2ncnc2n1` belongs “inactive”. Then `CCN(CC(=O)Nc1cccc(S(=O)(=O)N2CCCCC2)c1)Cc1ccccc1`, with “inactive”; and `Cc1nc(N)nc(SCc2ccc([N+](=O)[O-])cc2)c1N`, with 13.5 µM (active); and `NC(=O)Nc1ccccc1C(=O)NCCc1ccccc1`, with “inactive”.

`NS(=O)(=O)c1ccc(NC(=S)NC(=O)c2cccc(Br)c2)cc1`: the Potency result is “inactive”. On to `O=C(CCN1C(=O)C2C3C=CC(C3)C2C1=O)Oc1ccc2ccccc2c1` (stereo not given), for which the Potency entry is “inactive”. Then `S=c1[nH]c2ccccc2c2ccccc12`, with “inactive”. To `Cc1ccc(-c2nn(-c3ccccc3)cc2C(=O)NCCCN2CCCC2=O)cc1` belongs “inactive”. Then `CCc1ccc(N(CC)c2ncnc3nc[nH]c23)cc1`, with “inactive”. In the case of `O=c1oc2ccccc2c(CNc2ccccc2)c1[N+](=O)[O-]`, the Potency result was “inactive”. To `Cc1cccc(N=C2NC(=O)CS2)c1C` belongs “inactive”.

As to `O=c1[nH]c(=S)[nH]c2[nH]c(=S)[nH]c12`, the Potency is 16.9 µM (active) and 13.5 µM (active). Then `COCCNC(=O)COc1ccc(N(C)S(=O)(=O)c2ccc3ccccc3c2)cc1`, with “inactive”. Then `NCCN1CCN2C(=O)CN(C(=O)c3ccccc3)CC12` (stereo not given), with “inactive”; and `Cc1cccc(CCNS(=O)(=O)c2ccc(S(=O)(=O)NC3CCCC3)cc2)c1`, with “inactive”. To `Cn1nc(C(F)(F)F)cc1-c1ccc(/C=C(\C#N)C(=O)c2cccc(C(F)(F)F)c2)s1` belongs “inactive”.

Turning to `Cc1ccc(C(C[N+](=O)[O-])c2c(C)cc3ccccn23)cc1` (stereo not given), the Potency entry is “inactive”. Then `Cc1ccc(N2C(=O)C(CC(=O)Nc3cccc(F)c3)N(CCc3ccncc3)C2=O)cc1` (stereo not given), with “inactive”. For `COc1ccc(CNC(=O)C(NS(=O)(=O)c2cccc3nsnc23)C(C)C)cc1` (stereo not given), the Potency result is “inactive”. To `Cc1ccc2c(c1)N(S(=O)(=O)c1cc(-c3cc(C)no3)ccc1C)CCO2` belongs “inactive”; to `C=CCn1c(C23CC4CC(CC(C4)C2)C3)n[nH]c1=S`, “inactive”. To `CCOC(=O)c1ccccc1NC(=O)CSc1nc2ccccc2c(=O)[nH]1` belongs “inactive”. For `CC(=O)NCc1ccc(-c2csc(NC(=O)CCCc3nc4ccccc4c(=O)[nH]3)n2)cc1`, the Potency entry was “inactive”. Then `CC1CCC(N2CC(=O)N(Cc3ccc4c(c3)OCO4)C(c3ccc(F)cc3)C2=O)CC1` (stereo not given), with “inactive”; and `Cc1ccc(OCCCCc2c(C)n[nH]c2C)cc1`, with “inactive”; and `O=C(Nc1cc(C(F)(F)F)ccc1Cl)c1cc2nc3c(c(C(F)(F)F)n2n1)CCCC3`, with “inactive”. To `Cc1ccc(C(=O)COC(=O)c2cccc(N3C(=O)c4c(C)nc5ccccc5c4C3=O)c2)cc1C` belongs “inactive”; to `CCc1ccc(Nc2nnc(SCC(=O)c3ccc4c(c3)NC(=O)CO4)s2)cc1`, “inactive”.

On to `N/C(=N\OC(=O)CCCC(=O)O)c1ncc(C(F)(F)F)cc1Cl`, for which the Potency entry was “inactive”. Then `C=CCn1cc(-c2cccc(C(F)(F)F)c2)cc(C#N)c1=O`, with “inactive”; and `COC(=O)c1cccc(NC(=O)CN2CCC(NC(=O)c3cc(OC)c(OC)c(OC)c3)CC2)c1`, with “inactive”.

With `COCCOC(=O)c1c(C)oc2cc(Br)c(OCC(N)=O)cc12`, the Potency result is “inactive”. As to `N=C1/C(=C/c2cccn2-c2cccc([N+](=O)[O-])c2)C(=O)N=C2SC=CN12`, the Potency result was “inactive”. Then `C/C(=N/N1CCN(Cc2cccc3ccccc23)CC1)c1cccnc1`, with “inactive”.

Consider `COc1cc(N2C(=O)CSC2=S)cc(OC)c1OC`, for which the Potency entry was “inactive”.

For the compound `CCOC(=O)c1cnc(SC)nc1Sc1ccc(Cl)cc1Cl`, the Potency entry is “inactive”. To `O=C(O)CCN=C1CCc2ccccc2N1` belongs “inactive”. `CCCCN1C(=O)C(C)=C(C)C1OCCc1ccc(OC)c(OC)c1` (stereo not given): the Potency result is “inactive”. Then `CC(C)(C)OC(=O)C[C@@H]1C/C=C\C[C@@H](CC(=O)N[C@@H](CO)Cc2ccccc2)C(=O)N2CCC[C@H]2COC1=O`, with “inactive”; and `CCOC(=O)c1c(CNCc2ccccc2F)c2sc(C)cc2n1C`, with “inactive”; and `CCOc1ccc(NCCC(=O)c2ccc3c(c2)OCO3)cc1`, with “inactive”. As to `COc1cccc(S(=O)(=O)NCc2ccc(C(=O)NCc3ccccn3)cc2)c1`, the Potency entry is “inactive”. Then `CC(NC(=O)c1ccc(S(=O)(=O)Nc2ccccc2)cc1)c1ccc(S(N)(=O)=O)cc1` (stereo not given), with “inactive”; and `FC(F)(F)C1CCCN(c2nsc3ccccc23)C1` (stereo not given), with 6.75 µM (active). Then `Cc1c(CCO)c(=O)n(-c2ccccc2)n1S(=O)(=O)c1ccc(F)cc1`, with “inactive”; and `CCCN(CC(=O)Nc1ccc(OC)c(OC)c1)CC(=O)Nc1ccc(F)c(F)c1F`, with “inactive”. For `O=C(Nc1ccc(Cl)c(Cl)c1)N1CC=C(c2ccccc2)CC1`, the Potency result is “inactive”.

Regarding `O=C(CSc1nnc(N2CCOCC2)n1-c1cccc(F)c1)N1CCN(c2ccccn2)CC1`, the Potency entry was “inactive”. Turning to `O=C(c1ccccc1)c1cc(-c2ccccn2)c(N2CCOCC2)s1`, the Potency entry was “inactive”. Then `O=S(=O)(NC1CCN(S(=O)(=O)c2ccc3c(c2)OCCO3)CC1)c1c(F)cccc1F`, with “inactive”. To `O=C(NNS(=O)(=O)c1ccccc1)c1cnn(-c2ccc(Cl)cc2)c1C(F)(F)F` belongs “inactive”; to `CC(C)c1ccc(NC(=O)Cn2ncc3ccccc32)cc1`, “inactive”; to `CN1CCN(C(=O)c2ccc(NS(=O)(=O)c3ccccc3)cc2)CC1`, “inactive”. Consider `Cc1c(C)c(C)c2[nH]c(=S)[nH]c2c1C`, for which the Potency result is “inactive”. To `Cn1c2cc(B(O)O)sc2c2cnn(Cc3ccccc3F)c(=O)c21` belongs “inactive”; to `O=S(=O)(NC1CC1)c1ccc(F)c(F)c1`, “inactive”; to `Cc1cccc(NS(=O)(=O)c2cc(Cl)ccc2Cl)n1`, “inactive”. Then `CCOC1CS(=O)(=O)CC1OCC` (stereo not given), with “inactive”; and `C=CCOc1ccc(/C=C/C(=O)OCC(=O)NC2CCCCCC2)cc1`, with “inactive”; and `O=C(Nc1ccncc1)c1ccc([N+](=O)[O-])cc1Cl`, with “inactive”.

On to `O=C(CN1C(=O)NC2(CCCC2)C1=O)Nc1ccc(F)c(F)c1F`, for which the Potency result is “inactive”. To `Cc1[nH][nH]c(=O)c1C(c1ccc2c(c1)OCO2)c1c(C)[nH][nH]c1=O` belongs 23.9 µM (active); to `Cc1cc(NS(=O)(=O)c2ccc(NC(=O)C(C)Oc3cccc(C)c3C)cc2)nc(C)n1` (stereo not given), “inactive”. Then `Cc1cc([N+](=O)[O-])nn1Cc1ccc(F)cc1`, with “inactive”.

Take `CCOC(=O)C1C(=O)C=C(c2ccc(OC)cc2)CC1c1ccco1` (stereo not given): the Potency result is “inactive”. Then `CC(C)[C@H](NC(=O)N1CCn2c1nc1ccccc12)C(=O)NCCc1ccccc1`, with “inactive”; and `Nc1ccccc1SC(C[N+](=O)[O-])c1ccccc1` (stereo not given), with 13.5 µM (active); and `CC(C)(C)c1cc(C(=O)NCc2cccnc2)ccn1`, with “inactive”. To `NC(=O)c1ncc(C(F)(F)F)cc1Oc1ccc(F)cc1` belongs “inactive”. To `O=C(COC(=O)c1cccc(Cl)c1)Nc1ccc2[nH]c(=O)[nH]c2c1` belongs “inactive”; to `COC(=O)CNC(=O)c1ccc2c(c1)S(=O)(=O)c1ccccc1C2=O`, “inactive”. As for `NC(=O)c1ccc(Nc2ccc3nonc3c2[N+](=O)[O-])cc1`, the Potency result is “inactive”.

As for `CCCCn1c(N)c(N(Cc2ccccc2OC)C(=O)COc2cc(C)ccc2Cl)c(=O)[nH]c1=O`, the Potency entry is “inactive”. In the case of `Nc1ccc(Nc2cc(O)c3ncccc3c2)cc1`, the Potency result is “inactive”. To `COc1ccc(NC(=O)Cn2cc(C(=O)c3ccncc3)c(=O)c3cc(C)ccc32)cc1Cl` belongs “inactive”. Consider `CC1CCC(NS(=O)(=O)c2ccc3c(c2)n(C)c(=O)c(=O)n3C)CC1` (stereo not given), for which the Potency entry is “inactive”.
